Among the data in PubChem BioAssay (NCI) are growth values, retold here.

Molecules are shown by their SMILES. The panel holds about 83,000 compounds, 20% with a hit somewhere; the sample as a whole holds those more often.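 How to read the values: 0–100, growth inhibition (40 = 60% inhibited); 0, no net growth; -100 to 0, cell death (-40 = 40% of starting cells died; -100 = all dead).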 Values without a mark were called inactive. Active and inactive are the calls of the source. How the source made its calls: active means growth percent below 10; inactive means the rest.

In the experiment the test system is HL-60(TB) leukemia. The experiment can be described thus: NCI-60 one-dose screen, 48 h (100 = growth as untreated, 0 = no growth, -100 = all killed). The settings on record: 10 µM unless noted.
With `Nc1ncnc2c1c(-c1cccc(OCc3ccccc3)c1)cn2C1CC(CN2CCC2)C1` (stereo not given), the growth is -51.5% (active).

Take `CC(CC(CCC(=O)O)(c1ccccc1)c1ccccc1)N(C)C` (stereo not given): the growth was 109%.

In the case of `O=C(O)Cn1ccc2ccccc21`, the growth is 104%.

On to `CC(=O)Nc1cc2c3c(cccc3c1)-c1ccccc1-2`, for which the growth was 0.506% (active).

For `COc1ccc2c(c1)O/C(=C\c1cccc(OCC(=O)Nc3nc(C)c(C)s3)c1)C2=O`, the growth is -77.3% (active).

As for `CCOC(=O)C(C(=O)OCC)C(c1ccccc1)N1CCN(c2ccccc2)CC1` (stereo not given), the growth is 97.7%.

As for `CCOC(=O)CNC(=O)Sc1ccc(C(C)(C)C)cc1`, the growth is 64.4%.

On to `O=C(COc1ccc(-c2nc3cc(Cl)c(Cl)cc3[nH]2)cc1)N=Nc1c(O)[nH]c2ccccc12`, for which the growth was 68.5%.

For the compound `O=C1/C(=C2\SC(=S)N(C3CC3)C2=O)SC(=S)N1C1CC1`, the growth was 104%.

As to `O=c1c2cccc(F)c2sc2c(N3CCNCC3)nc3ccccc3c12`, the growth was 30.9%.

`CCOC(=O)c1cc(C#N)n2ncc3ccccc3c12`: the growth was 105%.

For `C#C[C@@]1(O)[C@@H](CO)O[C@@H](n2cc(Cl)c3c(N)ccnc32)[C@@H]1O`, the growth is -2.37% (active).

As to `O=C1c2ccccc2-c2nccc3cc(Cl)nc1c23`, the growth is 1.84% (active).

On to `CN(C)CCS(=O)(=O)Nc1cc(-c2ccc3ncnc(Nc4ccc(F)c(Cl)c4)c3c2)cnc1Cl`, for which the growth is -15% (active).

In the case of `O=C1N[C@@H]2[C@@H](O)[C@@H](O)[C@H](O)C[C@H]2c2cc3c(c(O)c21)OCCO3`, the growth is -18.8% (active).
